Among all 93,000 compounds or so, about 500 (0.54%) were called active. What follows is part of a selection rich in actives, with near analogues and random picks from the rest. Unmarked numbers belong to inactive results.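 The calls were made as follows: active = primary inhibition of 50% or more at 10 µM, then 40% or more on retest; inactive = the rest.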

Sequence of Integrin beta-2 (Homo sapiens) + Integrin alpha-M (Homo sapiens) (P05107 whole entry, looked up, other chains not shown): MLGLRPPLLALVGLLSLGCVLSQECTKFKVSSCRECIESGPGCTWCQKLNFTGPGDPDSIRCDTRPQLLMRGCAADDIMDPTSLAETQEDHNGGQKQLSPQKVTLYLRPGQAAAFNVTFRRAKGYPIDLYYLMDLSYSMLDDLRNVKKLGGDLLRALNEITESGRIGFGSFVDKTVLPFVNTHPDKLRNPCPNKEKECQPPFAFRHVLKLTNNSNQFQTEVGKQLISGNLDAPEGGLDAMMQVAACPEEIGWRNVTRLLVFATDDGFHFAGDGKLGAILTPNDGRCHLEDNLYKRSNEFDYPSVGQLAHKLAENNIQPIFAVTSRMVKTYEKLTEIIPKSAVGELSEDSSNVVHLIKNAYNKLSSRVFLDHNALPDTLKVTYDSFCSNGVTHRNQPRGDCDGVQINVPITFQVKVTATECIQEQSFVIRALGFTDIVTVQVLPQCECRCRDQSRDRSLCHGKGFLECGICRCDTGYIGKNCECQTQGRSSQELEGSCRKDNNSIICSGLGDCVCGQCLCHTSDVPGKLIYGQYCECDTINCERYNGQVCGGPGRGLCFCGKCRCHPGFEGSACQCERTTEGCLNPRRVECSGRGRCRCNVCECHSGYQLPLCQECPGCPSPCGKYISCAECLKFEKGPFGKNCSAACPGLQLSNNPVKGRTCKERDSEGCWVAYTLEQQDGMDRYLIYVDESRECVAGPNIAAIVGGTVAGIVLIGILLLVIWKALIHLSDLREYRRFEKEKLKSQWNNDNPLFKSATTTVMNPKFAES

This assay concerns the target Integrin beta-2 (Homo sapiens) + Integrin alpha-M (Homo sapiens) (UniProt P05107+P11215). The assay can be described thus: inhibitors of CD11b/CD18 adhesion to fibrinogen, primary screen, K562 cells, luminescence (AID 1497). The settings on record: ATPlite luminescence, at 10 µM, stronger effect = higher value, Mn2+ added to activate the integrin. Background: ATP-based viability assays read luminescence as a measure of living cells.
Take `COc1cc(OC)c(C(=O)OC(C)C(=O)Nc2cc(C(F)(F)F)ccc2Cl)cc1OC` (stereo unspecified): the inhibition – broadly, the change of the read-out against control, counted positive when it falls – was 26.7%.

Regarding `Cc1ccc2nc(SCc3cn4c(C)cc(C)nc4n3)[nH]c2c1`, the inhibition is -5.6%.

Turning to `COc1ccc(Cn2c(=O)sc3ccccc32)cc1OC`, the inhibition was 75.8% (active).

Regarding `COc1ccc2nc(SCc3ccccc3)nc(C)c2c1`, the inhibition was 1.5%.

Take `COCCOCCn1cnc2ccccc21`: the inhibition was 2.3%.

For `Cc1cc(SCC(=O)NCCN2C(=O)CSC2=O)nc2ccccc12`, the inhibition is 13%.

`Cc1cccc(CC(=O)N2CCN=C2SCc2ccc([N+](=O)[O-])cc2)c1`: the inhibition was -1.1%.

In the case of `COC(=O)c1ccc(NC(=O)c2ccccc2NS(=O)(=O)c2ccccc2)cc1`, the inhibition is 102% (active).

As to `Cc1ccc(NC(=O)NC(=O)CSc2nnc(-c3ccc(OC(F)F)cc3)n2N)c(C)c1`, the inhibition is 2.1%.

For `COc1ccc(C(=O)Nc2ccccc2C(=O)N/N=C/c2ccccc2OC)cc1`, the inhibition is 65.1% (active).

As to `CCCCn1c(=O)c(CCC(=O)OCC(=O)Nc2ccc(C)c(Cl)c2)nc2ccccc21`, the inhibition is 6.4%.

For the molecule `CC(=O)Nc1ccc(S(=O)(=O)Nc2nc(-c3ccc(C(C)(C)C)cc3)cs2)cc1`, the inhibition was 0.9%.

Turning to `Cc1ccc(-c2cc(N)on2)cc1`, the inhibition is -5.1%.

With `CC(C)N1C(=O)N(c2ccccc2)C(C)(O)CC1(C)C` (stereo unspecified), the inhibition is -10.1%.

Take `Cc1nc2c(-c3ccccc3)c(C)[nH]n2c(=O)c1Cl`: the inhibition is -1.6%.

With `O=C(CC(O)(C(F)(F)F)C(F)(F)F)Nc1ccc(Cl)c(Cl)c1`, the inhibition was 89.5% (active).

With `CCCc1c(C)nc2c(Br)cccc2c1Cl`, the inhibition was 13.2%.

In the case of `O=C(CSc1ccc2nnc(-c3ccccc3)n2n1)N1CCCc2ccccc21`, the inhibition is 29.7%.

For the molecule `CC(C)COP(=O)(c1ccc(N(C)C)cc1)C(Nc1ccccc1)c1cccnc1` (stereo unspecified), the inhibition is -5.3%.

As for `CCCC/C(C)=N/NC(=O)NC1CCCCC1`, the inhibition was 5.3%.

Turning to `CC(C)CNC(=O)COC(=O)c1ccccc1OCC(=O)Nc1ccc(Br)cc1`, the inhibition is 7.6%.

Turning to `CC(=O)N1CCN(CC(=O)Nc2ccc(SC(F)F)cc2)CC1`, the inhibition was -3.7%.

For the molecule `O=C(COC(=O)c1ccc(Cl)nc1)NCc1ccc2c(c1)OCO2`, the inhibition was 4.3%.

With `CCn1c(SCC(=O)Nc2ccc(C)cc2)nc2nc3c(cc2c1=O)CCCC3`, the inhibition is 2.8%.

Turning to `COc1ccc(Cl)cc1NC(=O)CNc1ccccc1F`, the inhibition is 0.4%.

Turning to `Cc1nc(NC(=O)c2cccc(Cl)c2)sc1-c1csc(Nc2cccc(Cl)c2)n1`, the inhibition was -4%.

Regarding `C/C(=C/C(=O)N1CCN(C)CC1)C(=O)O`, the inhibition was -9.1%.

`CCOCCCNC(=O)C(=O)NCCCOCC`: the inhibition was -3%.

Regarding `Cc1cc2oc(=O)cc(CN3CCN(S(=O)(=O)c4cccs4)CC3)c2cc1C(C)C`, the inhibition is 22.2%.

For `COc1ccccc1CN(C)C(=O)C1(c2ccc(Cl)cc2)CC1`, the inhibition is 11.8%.

As to `COc1cccc(-c2nc3cc(C)ccc3o2)c1`, the inhibition was 21%.

On to `COC(=O)c1ccc(C(=O)OC)c(NC(=S)N2CCN(c3cc(Cl)ccc3C)CC2)c1`, for which the inhibition is 5.6%.

As to `CC(C)(C)n1nnnc1C(c1ccc(F)cc1)N1CCN(Cc2ccc3c(c2)OCO3)CC1` (stereo unspecified), the inhibition was -11.6%.

`Cc1nn(-c2ccccc2)c(Cl)c1/C=C/C(=O)c1ccc(O)cc1`: the inhibition is 25.9%.

As to `COc1ccc(NC(=O)CC2C(=O)OCC3CCCCN32)cc1Cl` (stereo unspecified), the inhibition was -8.3%.

With `CC(C)(C)OC(=O)N/N=C/c1ccc(C(=O)O)cc1`, the inhibition is -1.8%.

In the case of `COc1ccc(-c2csc(NC(=O)CCCc3cccs3)n2)cc1`, the inhibition is 6.2%.

On to `Cc1ccc2[nH]cc(CCNC(=O)c3ccc([N+](=O)[O-])cc3)c2c1`, for which the inhibition is -25.6%.

`COc1ccc(C2Nc3ccccc3C(=O)N2c2ccc(F)cc2)cc1Cn1nnc2ccccc21` (stereo unspecified): the inhibition was 12.2%.

As to `CCN(c1ccc(NC(=O)COC(=O)CCc2nc3ccccc3n2-c2ccccc2)cc1)C(C)C`, the inhibition is 15.2%.

As for `COc1ccc(Br)cc1CN(C)CC(=O)Nc1cc([N+](=O)[O-])ccc1OC`, the inhibition was 33.8%.

For the molecule `Cc1cc([N+](=O)[O-])ccc1NC(=O)C1CCCO1` (stereo unspecified), the inhibition was 24.2%.

For the molecule `Cc1ccc(Nc2nc(-c3sc(NC(=O)c4ccccc4)nc3C)cs2)cc1`, the inhibition is 16.8%.

Turning to `O=C(Cc1coc2ccc3ccccc3c12)NCc1cccs1`, the inhibition is -3.3%.

Turning to `CCN(C(=O)COC(=O)c1c(NC(C)=O)sc(C)c1C)C1CCS(=O)(=O)C1` (stereo unspecified), the inhibition is 25.9%.

Consider `CCOC(=O)CSC1=C(C#N)C(c2ccco2)C(C(=O)OCc2ccccc2)=C(C)N1` (stereo unspecified), for which the inhibition was 34.5%.

Values taken from PubChem BioAssay AID1497 (Sanford-Burnham Center for Chemical Genomics, 2009).
